Source: PubChem (National Center for Advancing Translational Sciences (NCATS))
Most compounds without a hit are left out; they make up all but 2% or so of the library.
S-ASM inh = Inhibitors of Secretory Acid Sphingomyelinase (S-ASM): qHTS | placental ASM, HMU-PC fluorogenic substrate, 60 min | Potency, µM (highest dose often 57.5 µM), inactives show top-dose activity change, negative = inhibition, usual class: inhibitors | 340,000 compounds, 0.006% hits | AID 504937, 2011
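Steps: dispense placental human ASM, pin compound, wait 10 min at room temperature, add HMU-PC0 substrate at 9 uM final, incubate 60 min at 37 °C, add stop solution raising pH to 10, read fluorescence.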
TDP-43 yeast inh = qHTS of TDP-43 Inhibitors | TDP-43 expressing yeast growth rescue, BacTiter-Glo, 24 h | Potency, µM (highest dose often 46.1 µM), for the others: top-dose growth rescue (activation), actives largely listed as activators | 410,000 compounds, 1.8% hits; also: % of control where 0% means no effect; nearly all actives have a fitted effect of over 50% in size
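Cell-based yeast growth screen: TDP-43 expression induced in galactose, inoculum OD600=0.02 after raffinose pregrowth to mid-log. Read-out BacTiter-Glo luminescence at 24 hr, 30 deg C; inhibition of toxicity seen as signal increase.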
aSyn rescue = qHTS of alpha-syn Inhibitors | Yeast expressing alpha-synuclein, growth rescue, BacTiter-Glo, 24 h | Potency, µM (doses to about 46.1 µM), for the others: at the highest dose growth rescue (activation), actives largely listed as activators | 370,000 compounds, 0.14% hits; also: % of control where 0% means no effect; nearly all actives have a fitted effect of over 65% in size
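Galactose-induced alpha-syn yeast (OD600=0.02, raffinose-pregrown) + pinned cpd, 24 hr, 30 deg C; growth by BacTiter-Glo luminescence. Growth restoration scores as activation.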
Rango release inh = qHTS Assay for Inhibitors of RanGTP induced Rango (Ran-regulated importin-beta cargo) - Importin beta complex dissociation; Snurportin-1 (Homo sapiens) + GTP-binding nuclear protein Ran (Homo sapiens) + Importin …; Biochemical FRET Rango-importin beta, RanGTP-induced dissociation; Potency, µM (titrated, usually from 46.1 µM), inactives show at the highest dose activity change, negative = inhibition; 340,000 compounds, 0.071% hits; calls by dose curve; also: % of control where 0% means no effect; nearly all actives have a fitted effect of over 45% in size
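Compounds sat 5 min at room temperature with 0.1 uM Rango biosensor plus 0.25 uM importin beta, then FRET pre-read. RanGTP-RCC1 (0.6 uM Ran, 2mM GTP, 0.2 uM RCC1) added for 45 min, and the CFP/YFP post-read measured blocked complex dissociation.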
Rango complex inh = qHTS Assay for Inhibitors of Rango (Ran-regulated importin-beta cargo) - Importin beta complex formation. 340,000 compounds, 0.031% hits. Potency, µM (doses to about 92.2 µM), for the others: top-dose inhibition of complex formation. Rango CFP/YFP FRET sensor + importin beta, 45 min. Importin subunit beta-1 (Homo sapiens), Q14974; calls by dose curve;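 also: 0% = DMSO wells and 100% = buffer wells lacking importin beta; nearly all actives have a fitted effect of over 15% in size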
Target sequence (Q14974 whole entry, looked up): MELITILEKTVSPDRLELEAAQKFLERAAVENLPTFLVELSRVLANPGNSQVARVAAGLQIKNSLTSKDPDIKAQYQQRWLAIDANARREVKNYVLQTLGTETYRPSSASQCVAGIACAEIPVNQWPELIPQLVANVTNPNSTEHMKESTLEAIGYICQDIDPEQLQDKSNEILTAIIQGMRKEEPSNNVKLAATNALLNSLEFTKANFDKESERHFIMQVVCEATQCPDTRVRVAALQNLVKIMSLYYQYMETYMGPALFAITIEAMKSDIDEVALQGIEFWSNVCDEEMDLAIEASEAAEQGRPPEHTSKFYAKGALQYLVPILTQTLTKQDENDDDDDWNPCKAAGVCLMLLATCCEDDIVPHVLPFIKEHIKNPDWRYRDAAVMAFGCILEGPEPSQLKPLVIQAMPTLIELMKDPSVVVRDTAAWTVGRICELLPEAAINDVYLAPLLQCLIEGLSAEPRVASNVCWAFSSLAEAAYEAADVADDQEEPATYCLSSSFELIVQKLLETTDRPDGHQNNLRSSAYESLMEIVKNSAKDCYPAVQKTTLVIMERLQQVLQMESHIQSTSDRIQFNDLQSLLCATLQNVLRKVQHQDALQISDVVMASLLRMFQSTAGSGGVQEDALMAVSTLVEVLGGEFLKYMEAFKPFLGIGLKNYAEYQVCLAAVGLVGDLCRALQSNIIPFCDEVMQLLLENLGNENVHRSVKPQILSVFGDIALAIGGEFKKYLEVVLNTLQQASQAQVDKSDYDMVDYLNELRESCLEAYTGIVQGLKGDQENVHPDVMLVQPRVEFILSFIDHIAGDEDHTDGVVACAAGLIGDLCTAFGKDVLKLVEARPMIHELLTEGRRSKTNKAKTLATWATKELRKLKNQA
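Inhibition scored from the CFP 486 nm/YFP 530 nm FRET ratio 45 min after adding 0.125 microM importin beta to 50 nM Rango biosensor preincubated 5 min with compound (room temperature, PBS with DTT, Tween-20, BSA). No-importin wells as positive control.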
Abeta yeast res = qHTS for compounds that reverse cellular toxicity of Amyloid beta (A-beta) peptide in yeast: Primary Screen. Potency, µM (titrated, usually from 46.1 µM), hits mostly activators. 410,000 compounds, 0.063% hits. AID 1347071, 2019. yeast expressing A-beta42, growth rescue, OD600, 48 h; response scale: 0% DMSO, 100% iron-clioquinol control; also: nearly all actives have a fitted effect of over 55% in size
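Growth rescue measured by 600 nm absorbance after 48 h yeast culture at 30 C with compound. Values normalized between DMSO and an equimolar ferric chloride plus clioquinol control.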
* marks the source's active call; other numbers are inactive results; i = inactive; u = inconclusive; x = no result shown; ! = a repeat was not active; [ ] = another dose, or the depositor's remark. Unless noted, calls follow the shape of the dose curve; as a rule, active = well fitted curve in the direction sought with a large enough effect; inconclusive = small, poorly fitted or top-dose-only effect, or another doubt; inactive = no such curve, though single readings can be large; an effect the other way counts as inactive or inconclusive. Potency is read from the fitted curve at half-maximal effect.

SMILES	S-ASM inh	TDP-43 yeast inh	aSyn rescue	Rango release inh	Rango complex inh	Abeta yeast res
COc1ccc(OC)c(-c2cc(C(=O)Nc3ccc(C)c(C)c3)no2)c1	x	24%	x	x	x	i
Cc1cccc(-c2nc(SCC(=O)Nc3ccc4c(c3)OCCO4)c(-c3ccccc3)[nH]2)c1	x	35µM*	x	x	x	i
CCCCCCCC/C=C\CCCCCCCC(=O)NCCc1ccc(O)c(O)c1	-22%	22µM*	u	1%	-2%	i
CC(/C=C/c1ccccc1)=N\NC(=S)NC(C)C	-3%	u	-19%	32%	-5%	u
O=C1CN(C(=O)c2ccccc2C(F)(F)F)C(c2ccccc2)c2cc(F)ccc2N1 (stereo not given)	x	10%	x	x	x	i
Cc1ccc(O)c(C(=O)/C=C/c2ccc3c(c2)OCCCO3)c1	-13%	14µM*	-18%	-5%	2%	i
Cn1c(=O)c2c(nc(Oc3ccccc3Cl)n2Cc2ccc(C#N)cc2)n(C)c1=O	x	19%	x	x	x	i
COc1ccc(Nc2cc(C)nc3ncnn23)cc1	1%	-5%	4%	-15%	-1%	i
Cc1ccc2nc(-c3ccc(NS(=O)(=O)c4ccc(F)c(F)c4)cc3)sc2c1	i	25µM*	-27%	u	u	i
O=C(Nc1ccc(F)c(Cl)c1)c1cc(C2CCCCN2C(=O)c2cccs2)on1 (stereo not given)	x	-2%	11%	x	x	i
CC(=O)NC(Cc1c(F)c(F)c(F)c(F)c1F)C(=O)NCC(N)C(=O)c1ccccc1 (stereo not given)	x	x	-2%	x	x	x
Cc1ccc(N2CCN(C(=O)C3CCN(S(=O)(=O)c4ccc5c(c4)oc(=O)n5C)CC3)CC2C)cc1 (stereo not given)	x	-12%	x	x	x	i
Cc1nc2sc(C(N)=O)c(N)c2c(-c2ccc(Br)cc2)c1C(=O)Nc1ccc(Cl)cc1	x	22µM*	x	x	x	i
Cn1c2c(c(=O)n(C)c1=O)C(c1ccccc1C(F)(F)F)CC(=O)N2 (stereo not given)	x	10%	x	x	x	i
O=[N+]([O-])c1ccc(N2CCCCC2)cc1N1CCOCC1	-10%	5%	2%	-2%	3%	i
O=C(NCc1ccc(F)cc1)c1ccc(CSCc2cccc(Cl)c2)o1	x	22µM*	x	x	x	i
C(=C/c1nccc2c1[nH]c1ccccc12)/c1ccc2c(c1)OCO2	i	10µM*	13%	u	u	i
COc1cccc(C(=O)Nc2nnc(-c3ccc(Cl)cc3)o2)c1	2%	3.2µM*	u	1%	-1%	u
O=C1CN(C(=O)c2ccc(S(=O)(=O)N3CCCCC3)cc2)C(c2ccc(F)cc2)c2cc(Br)ccc2N1 (stereo not given)	x	10%	x	x	x	i
Cc1c(C(=O)O)cnc2cc(-c3ccc(Cl)cc3)nn12	13%	3.5µM*	-4%	-13%	-2%	i
Cc1ccc(-c2cc(C(=O)N/N=C/c3cccnc3)c3ccccc3n2)cc1C	-7%	22µM*	-11%	24%	-3%	i
Cc1cc(NS(=O)(=O)c2ccc(C(C)C)cc2)no1	3%	14µM*	8%	-14%	2%	u
CSc1c(-c2ccccn2)c(N)nn1C(=O)C1CCC1	-3%	11µM*	-13%	3%	2%	i
N#Cc1cccc(C(=O)OCC(=O)NCc2ccco2)c1	2%	7%	-6%	u	0%	i
COc1cc([N+](=O)[O-])cc(/C=N/NC(=O)C(C)Nc2cccc(C)c2)c1O (stereo not given)	4%	28%	9%	6%	-4%	i
SMILES	S-ASM inh	TDP-43 yeast inh	aSyn rescue	Rango release inh	Rango complex inh	Abeta yeast res
COc1cc(OC)cc(-c2c(-c3cccs3)c3cc(-c4ccc(CN5CCOCC5)cc4)ccc3n2C)c1	0%	22µM*	-14%	6%	-2%	i
O=c1c2ccccc2ncn1CCCSc1ccc(Cl)cc1	-10%	u	2%	10%	0%	i
COc1ccc(Nc2c3c(nc4nncn24)CCC3)cc1Cl	x	22%	x	x	x	i
COc1ccccc1OCC(=O)Sc1ccc(C)cc1	-1%	u	25%	11%	0%	i
Cc1cccc(N(C)C(=O)Cn2cnc3nc4c(cc3c2=O)CCCC4)c1	x	12%	x	x	x	i
COc1ccc(OC(=O)c2ccncc2)cc1	3%	27%	6%	-2%	0%	i
CC(C)c1cc(C(=O)Nc2cccc(Cl)c2)no1	0%	-17%	0%	8%	-3%	i
Cc1cnn(C(=S)NCc2ccc(Cl)cc2)c1	-1%	24%	-5%	3%	1%	i
Cc1ccc(N2CC(c3nnc(NC(=O)c4ccco4)s3)CC2=O)cc1Cl (stereo not given)	x	17%[9.22 µM]	x	x	x	i
COc1ccc(OCc2nc3ccccc3n2C(C)c2ccccc2)cc1 (stereo not given)	x	13µM*	x	x	x	u
Cc1nc(CC(=O)c2ccc(O)cc2O)cs1	1%	24%	-1%	-1%	-2%	i
COc1ccc(CCNC(=O)CCN2C(=O)COc3ccc(C)cc32)cc1OC	-9%	8.9µM*	1%	u	0%	i
CN(CCNC(=O)c1cc2c(=O)n(C)c3ccccc3c2n1C)Cc1ccccc1	-10%	-3%	u	5%	-3%	i
CN(C)CCNC(=O)c1ccc(Cl)s1	3%	-9%	0%	-9%	-2%	i
Cc1ccc(NC(=O)N2CCc3c([nH]c4ccccc34)C2c2ccccc2F)c(Cl)c1 (stereo not given)	x	u	x	x	x	i
O=C(NCCc1csc(-c2ccccc2)n1)c1c(F)cccc1F	4%	20µM*	-9%	-24%	u	i
Cc1c(C(=O)Nc2ccc3c(c2)OCCO3)sc2ncnc(N3CCCCC3C)c12 (stereo not given)	-13%	16µM*	5%	-16%	-2%	i
Cc1ccc(C(=O)CCNc2ccc(F)c(Cl)c2)o1	-1%	10µM*	-9%	3%	1%	i
CC(C)(C)c1ccc(-n2nc(C#N)c(Cl)cc2=O)cc1	2%	3.5µM*	-1%	u	4%	i
O=C(Cc1cccs1)NNC(=S)NC(=O)c1ccc(F)c(F)c1	x	u	u	22%	2%	u
COc1cc(Cl)c(C)cc1Nc1ncnc2c1nc1n2CCCC1	x	0%	x	x	x	i
